Records with an inconclusive call do not appear. Calls of active or inactive are those of the source. How the source made its calls, unless noted: active means hit-call score of the fitted dose curve at least 0.9, where 1 is the maximum; inactive means score below 0.9. Peptide text beside a SMILES is read from it.
What was measured:
[1] = CCTE_Mundy_HCI_Cortical_Synap_Neur_Matur_BPCount: CCTE's Synaptogenesis and Neurite Maturation Assay in rat cortical cells for Branch Point Count, Mundy Lab (AID 2284211)
Summary of the method: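 Rat primary cortical cultures, AraC added DIV 5; chemicals dosed DIV 7 through DIV 12. Fixed cells stained for MAP2, synaptophysin and Hoechst; neurite branch points counted by automated high-content imaging, fitted relative to DMSO.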

[2] = CCTE_Mundy_HCI_Cortical_NOG_NeuriteCount: CCTE's Neurite Outgrowth Assay in rat cortical cells for Neurite Count, Mundy Lab (AID 2284212);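 further: cells fixed about two days after chemical exposure began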
Procedure: CCTE_Mundy_HCI_Cortical_NOG is a multiplexed, cell-based-readout assay that uses rat primary cortical cells with measurements taken at 50.33 hours after chemical dosing in a microplate: 96-well plate.CCTE_Mundy_HCI_Cortical_NOG_NeuriteCount is one of four components of the CCTE_Mundy_HCI_Cortical_NOG assay. It measures neurite outgrowth related to the number of neurites using High Content Imaging of fluorescently labelled markers.[…] Using a type of morphology reporter, loss -of-signal activity can be used to understand developmental effects.
Exposure starts 2 hours post-plating by adding 10 ul of the working solution to 90 ul of media in the wells for a 1/10 dilution. Forty-eight hours after chemical treatment cells are fixed by direct addition of 100 ul of warm (37C) Dulbecco's phosphate buffered saline (DPBS) fixative solution containing 8% paraformaldehyde, 8% sucrose, and 0.1% of 3 mg/ml Hoechst 33342 into each well. Primary antibodies are prepared by dilution in Immunocytochemical Staining Buffer (ISB), 10X Dulbecco's PBS, 0.1% Saponin, 5% Bovine Serum Albumin, 0.5% NaN3 (Sodium Azide) and betaIII-tubulin (rabbit anti-betaIII-tubulin, 1:800) followed by Alexa Fluor-488 secondary (1:500) to label neuronal cell bodies and neurites. A Cellomics ArrayScan VTi HCS Reader is used for automated image acquisition and analysis of neurite outgrowth.

[3] = CCTE_Mundy_HCI_Cortical_NOG_NeuriteLength: CCTE's Neurite Outgrowth Assay in rat cortical cells for Neurite Length, Mundy Lab (AID 2284213)
Summary of the method: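 Neurite length was read by high-content imaging of βIII-tubulin-labelled neurites in rat primary cortical cultures. Activity was fitted relative to DMSO.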

[4] = CCTE_Mundy_HCI_Cortical_Synap_Neur_Matur_NeuriteLength: CCTE's Synaptogenesis and Neurite Maturation Assay in rat cortical cells for Neurite Length, Mundy Lab (AID 2284214)
Procedure: (§1) CCTE_Mundy_HCI_Cortical_Synap&Neurite_Matur is a multiplexed, cell-based-readout assay that uses rat primary cortical cells with measurements taken at 288.33 hours after chemical dosing in a microplate: 96-well plate.CCTE_Mundy_HCI_Cortical_Synap_Neur_Matur_NeuriteLength is one of eight components of the CCTE_Mundy_HCI_Cortical_Synap&Neurite_Matur assay. It measures synaptogenesis and neurite maturation related to neurite length using High Content Imaging of fluorescently labelled markers.[…] Using a type of morphology reporter, loss -of-signal activity can be used to understand developmental effects.
(§2) Cells are plated onto 96 well plates and allowed 2 hr for attachment to the substrate. At days in vitro (DIV) 5, Cytosine Arabinoside (AraC) is added to arrest glial cell growth. Chemicals are dosed and a media change is performed at DIV 7 of differentiation and is continued through DIV 12 when the experiment is terminated. Cells are fixed with […] and Hoechst Dye. Cells are stained using Millipore Mouse anti-MAP2MAB3418 (1:800) and Millipore Rabbit anti-Synaptophysinsc-1750 (1:250) primary antibodies and Alexa Fluor-488 goat anti-mouse and AlexaFluor-546 goat anti-rabbit secondary antibodies to label neuronal cell nuclei, synapses and neurites. A Cellomics ArrayScan VTi HCS Reader is used for automated image acquisition and analysis of neurite outgrowth.

[5] = CCTE_Mundy_HCI_Cortical_Synap_Neur_Matur_NeuriteSpotCountPerNeuron: CCTE's Synaptogenesis and Neurite Maturation Assay in rat cortical cells for Neurite Spot Count per Neuron Count, Mundy Lab (AID 2284215)
Procedure: as §1, with “plate.CCTE_Mundy_HCI_Cortical_Synap_Neur_Matur_NeuriteSpotCountPerNeuron” for “plate.CCTE_Mundy_HCI_Cortical_Synap_Neur_Matur_NeuriteLength”, “number of neurite-associated synapses (synaptophysin puncta) per neuron” for “neurite length”
as §2

[6] = TAMU_PeakParms_SingleDonor1434_Chronotropy: Texas A&M University (TAMU) 1.5-hr Human Induced Pluripotent Stem Cell (iPSC)-derived Cardiomyocytes Calcium (Ca+2) Flux Assay for Cardiotoxicity: Chronotropy (changes in peak frequency) (AID 2284217); settings: actives raise or lower the signal
Summary of the method: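 Using fluorescent Ca2+ flux, average beats per second are measured in human iPSC-derived cardiomyocytes treated 90 min (0.5% DMSO vehicle, 0.2–100 uM). Non-beating data points are removed; activity is modeled in both directions relative to DMSO controls.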

[7] = CCTE_Mundy_HCI_Cortical_Synap_Neur_Matur_SynapseCount: CCTE's Synaptogenesis and Neurite Maturation Assay in rat cortical cells for Synapse Count, Mundy Lab (AID 2284218)
Summary of the method: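 Rat primary cortical cultures, AraC at DIV 5, chemical dosing DIV 7 to DIV 12 (288.33 h). Fixed cells stained for MAP2, synaptophysin and Hoechst; synapses per neuron counted by high-content imaging, loss of signal versus DMSO.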

[8] = CCTE_Mundy_HCI_Cortical_Synap_Neur_Matur_NeuriteCount: CCTE's Synaptogenesis and Neurite Maturation Assay in rat cortical cells for Neurite Count, Mundy Lab (AID 2284222);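 further: exposure from day 7 to day 12 in vitro with readout at day 12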
Procedure: as §1, with “plate.CCTE_Mundy_HCI_Cortical_Synap_Neur_Matur_NeuriteCount” for “plate.CCTE_Mundy_HCI_Cortical_Synap_Neur_Matur_NeuriteLength”, “number of neurites” for “neurite length”
as §2

[9] = CCTE_Mundy_HCI_Cortical_Synap_Neur_Matur_CellBodySpotCount: CCTE's Synaptogenesis and Neurite Maturation Assay in rat cortical cells for Cell Body Spot Count, Mundy Lab (AID 2284223)
Summary of the method: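 Rat cortical neurons; AraC @ DIV 5; dose + media change DIV 7; fix DIV 12; anti-MAP2/anti-synaptophysin IF, Hoechst; HCI count of soma synaptophysin puncta/neuron; DMSO = negative control.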

[10] = CCTE_Mundy_HCI_hNP1_Pro_ResponderAvgInten: CCTE's Proliferation Assay in human neuroprogenitor cells, Mundy Lab (AID 2284224; active means hit-call score of the fitted dose curve at least 0.9, where 1 is the maximum;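 further: human neural progenitor cells hNP1 derived from WA09 embryonic stem cells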)
Summary of the method: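 Proliferation read as average intensity of BrdU-positive cells, imaged at 26.25 h post-dosing: chemical exposure started after 40–44 h culture, BrdU during final 4 h, paraformaldehyde fixation. Positive-direction fit relative to DMSO.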

Measured: outcome

COC(=O)[C@H](Cc1ccccc1)NC(=O)[C@@H](N)CC(=O)O (H-Asp-Phe-OMe)
inactive: [1] | [2] | [3] | [4] | [5] | [6] | [7] | [8] | [9] | [10]

Cc1noc(NS(=O)(=O)c2ccc(N)cc2)c1C
inactive: [1] | [2] | [3] | [4] | [5] | [7] | [8] | [9]

CCCCNS(=O)(=O)c1ccccc1
inactive: [1] | [2] | [3] | [4] | [5] | [7] | [8] | [9]

Cc1c(C(=O)c2c[nH]n(C)c2=O)ccc(S(C)(=O)=O)c1C1=NOCC1
inactive: [1] | [2] | [3] | [4] | [5] | [7] | [8] | [9]

O=C(O)C(F)(F)C(F)(F)C(F)(F)C(F)(F)C(=O)O
inactive: [10]
